“And” between values parts separate entries of the source, which are not always exact repeats. Identical values can stand only once. The campaign covered roughly 420,000 compounds. About 64,000 (15%) were called active. Another 27% or so got no clear call; they are omitted. Calls come from the whole dose curve; as a rule, active = well fitted inhibition curve with a large enough effect; inconclusive = small, poorly fitted or top-dose-only effect; inactive = flat fitted curve, though single readings scatter. Not all results are given here.
Assay: qHTS for Inhibitors of human tyrosyl-DNA phosphodiesterase 1 (TDP1): qHTS in cells in absence of CPT; note: nearly all actives have a fitted effect of over 55% in size
Conditions: DT40 Tdp1-/- hTDP1 cells, no CPT, ATP luminescence, 48 h; activity change, negative = growth inhibition: at 46.2 µM (top of the series)
How it was run: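 Cells were dispensed at 400 per well, compounds added by pin tool, plates incubated ≥48 hr at 37 °C, then CellTiter-Glo added for 30 min at room temperature before luminescence reading. Line: DT40 Tdp1-/- complemented with hTDP1; camptothecin omitted.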
% is set by controls: 0 for no effect and ±100 for the full control effect; potency is the fitted concentration of half-maximal effect.

Row | SMILES | Potency | activity change, negative = growth inhibition
1 | COc1ccc(CCNc2cc(N3CCN(C(=O)c4ccccc4OC)CC3)ccc2[N+](=O)[O-])cc1OC | 9.2 µM (active) | –
2 | C#Cc1cc(N2CCN(C(=O)c3ccoc3)CC2)n2nc(-c3cccc(Cl)c3)cc2n1 | 5.8 µM (active) | –
3 | C(=N\N1CCN(c2ccccn2)CC1)/C1=C(N2CCOCC2)C(=C/c2ccccc2)/CC1 | 16.4 µM (active) | –
4 | CC1CCN(c2ccc([N+](=O)[O-])c(SCCO)c2)CC1 | 23.1 µM (active) | –
5 | CN1C(=O)CC(N2CCN(c3ccccn3)CC2)C1=O (stereo unspecified) | – | -6.92% (inactive)
6 | CCOC(=O)N1CCN(Cc2nc3cc(NC(=O)CC)ccc3n2CC)CC1 | 29.1 µM (active) | –
7 | Cc1cc(C)c(NC(=O)CN2CCCCCC2)c(C)c1 | – | 20.9% (inactive)
8 | CCc1ccc(Nc2n[n+](-c3ccccc3)c(-c3cccc(Cl)c3Cl)s2)cc1 | 16.4 µM (active) | –
9 | CCc1ccc(S(=O)(=O)Nc2cc3c(cc2N2CCCCC2)n(C)c(=O)c(=O)n3C)cc1 | – | -11.4% (inactive)
10 | CC1(NC(=O)CCS(=O)(=O)c2ccc(Cl)cc2)CCS(=O)(=O)C1 (stereo unspecified) | – | 16.3% (inactive)
11 | Fc1ccc(N2CCN(Cc3cnc(Oc4ccc(Br)cc4)s3)CC2)cc1 | – | -18.2% (inactive)
12 | Cc1nnc(SCC(=O)NC(=O)NC2CCCC2)n1N | – | -14.4% (inactive)
13 | C=CCOc1ccc(/C=N/n2cncn2)cc1OC | – | -10.4% (inactive)
14 | CCOC(=O)C1CCCN(C(=O)CSc2nnc3nc(C)cc(C)n23)C1 (stereo unspecified) | 20.6 µM (active) | –
15 | COc1ccc(CC(=O)N[C@@H]2c3cc(OC)c(OC)cc3C[C@H]2OCc2ccccc2)cc1 | – | -9.63% (inactive)
16 | CC1(C)Cc2ccccc2-c2[nH]c(=S)[nH]c(=O)c21 | – | 12.1% (inactive)
17 | CC(Oc1ccccc1)C(=O)Nc1c2c(nn1-c1ccccc1)CS(=O)C2 (stereo unspecified) | – | 5.14% (inactive)
18 | O=C(CCNS(=O)(=O)c1ccccc1)NCCSc1ccc(Br)cc1 | – | -13.8% (inactive)
19 | Clc1ccccc1CSc1nnc(-c2ccco2)c(-c2ccco2)n1 | – | -20.7% (inactive)
20 | O=C(Cn1c(-c2ccccn2)nc2ccccc21)NCCN1CCOCC1 | – | -13.9% (inactive)
21 | Cc1ccc(S(=O)(=O)NCC(=O)OCC(=O)N2CCc3ccccc32)cc1 | – | -22.6% (inactive)
22 | Cc1cc(C(F)(F)F)c(C#N)c(SCC(=O)NC2CC2)n1 | – | -5.72% (inactive)

Row | SMILES | Potency | activity change, negative = growth inhibition
23 | Fc1ccc(OCc2nn3c(Cn4nnc5ccccc54)nnc3s2)cc1 | – | -27.8% (inactive)
24 | CC1CCCCC1NC(=O)Cn1c(=O)cnc2ccccc21 (stereo unspecified) | – | -4.01% (inactive)
25 | Cc1ccn(CC(=O)N2N=C(C(F)F)CC2(O)C(F)F)n1 (stereo unspecified) | – | -0.589% (inactive)
26 | Cc1ccccc1C(=O)Nc1ccccc1NC(=O)c1ccccc1C | – | -28.3% (inactive)
27 | S=C1Nc2cc(Cl)ccc2Sc2ccccc21 | – | 8.29% (inactive)
28 | Cc1cccc(OCC(=O)Nc2ccccc2F)c1 | – | -15% (inactive)
29 | Cc1ccc(SC(CC(=O)c2ccc(C(C)(C)C)cc2)C(=O)O)cc1 (stereo unspecified) | 2.91 µM (active) | –
30 | COc1ccccc1CNC(=O)CCCCn1c(=O)c2ccccc2n(CC(=O)Nc2cc(Cl)ccc2C)c1=O | 10.3 µM (active) | –
31 | COc1ccc(C(=O)OCC(=O)N2CC(=O)Nc3ccccc32)cc1Br | – | -13.8% (inactive)
32 | Cc1ccn2c(=O)nc(SCC(=O)NCc3ccc4c(c3)OCO4)nc2c1 | – | -45.9% (inactive)
33 | CCOC(=O)CSc1nnc(NC(=O)c2cccc(S(=O)(=O)N3CCCCC3)c2)s1 | – | -1.98% (inactive)
34 | O=c1[nH]n2c(-c3ccccc3)nc(O)c2c2ccccc12 | – | -0.971% (inactive)
35 | CCOC(=O)C1(C)CCCN(C(=O)c2ccc(N(C)C)cc2)C1 (stereo unspecified) | – | -16.9% (inactive)
36 | COc1cccc(C(=O)NNS(=O)(=O)c2ccc(F)cc2)c1 | – | -10.6% (inactive)
37 | COc1cc(S(=O)(=O)N2CCN(C(=O)C3CC3)CC2)ccc1NC(C)=O | – | 19.7% (inactive)
38 | COc1ccc(C/C(C)=N/NC(=O)c2ccncc2)cc1 | – | 10.6% (inactive)
39 | COc1cc(C2CC(=O)Oc3cc(OC)c(OC)c(OC)c32)cc(OC)c1OC (stereo unspecified) | – | -15.9% (inactive)
40 | CN(C)C(=O)CCc1ccc2c3c([nH]c2c1)[C@]1(C)[C@@H](C(=O)N2CCOCC2)C[C@H](CC(=O)NCCc2ccccn2)C(=O)N1CC3 | – | 6.99% (inactive)
41 | CCN(CC)c1ccc(/C=N/Nc2nc(C)cc(C)n2)c(O)c1 | 3.26 µM (active) | –
42 | CCOCC(=O)Nc1cc(OC)c(Cl)cc1OC | – | -4.91% (inactive)
43 | CCOc1ccc(S(=O)(=O)Nc2nc3cc(OC)ccc3s2)cc1 | – | 4.1% (inactive)
44 | CCn1cc(CN2CCCC(CNS(=O)(=O)Cc3ccccc3)C2)cn1 (stereo unspecified) | – | 6.09% (inactive)

Row | SMILES | Potency | activity change, negative = growth inhibition
45 | Cc1ccc(NC(=O)C2(N3CCC3=O)CCCCC2)cc1 | – | 10.4% (inactive)
46 | COc1ccc(Cc2nnc(NC(=O)Cc3cccs3)s2)cc1 | – | -1.02% (inactive)
47 | Cn1ccnc1SCC(=O)Nc1ccc2c(c1)OCCO2 | – | 17% (inactive)
48 | C/C(N)=C(/C#N)C(=O)COC(=O)CNS(=O)(=O)c1ccc(C)cc1 | – | -4.68% (inactive)
49 | Cc1noc(C)c1NC(=O)Nc1cccc2c1O[C@H](CN(C)C(=O)Nc1ccccc1)[C@@H](C)CN([C@H](C)CO)C2=O | – | -6.07% (inactive)
50 | CN(C(=O)CCN1C(=O)/C(=C/c2ccccc2F)SC1=S)C1CCS(=O)(=O)C1 (stereo unspecified) | 23.1 µM (active) | –
51 | CCOC(=O)C1CCN(C(=O)Cc2c(C(=O)O)[nH]c3ccccc23)CC1 | – | 2.54% (inactive)
52 | CSc1ccc(CCNC(=O)C2CCN(c3nnc(-n4cccc4)s3)CC2)cc1 | – | -17% (inactive)
53 | O=C(CSc1ccc(-c2ccc(-n3cccn3)cc2)nn1)Nc1ccc([N+](=O)[O-])cc1 | – | -3.72% (inactive)
54 | CCN(CC)CCOCCOc1ccc(Cl)c2ccccc12 | 16.4 µM (active) | –
55 | O=C(Nc1cccc2ccccc12)N1CCN(Cc2ccc3c(c2)OCO3)CC1 | – | -18.2% (inactive)
56 | Cc1ccc(C(=O)NNc2ncnc3ccccc23)cc1 | – | -11.2% (inactive)
57 | CCN(CC)S(=O)(=O)c1cc(C(=O)Nc2ccccn2)ccc1C | – | -24.1% (inactive)
58 | CCCCN(CC)C(=S)Nc1ccc2nc3n(c(=O)c2c1)CCCCC3 | – | -23.6% (inactive)
59 | COc1ccc(S(=O)(=O)N2CCCC(C(=O)NCCCn3ccnc3)C2)cc1OC (stereo unspecified) | – | -13.3% (inactive)
60 | O=C(CSc1nnc(Nc2ccccc2F)s1)NC1CCCC1 | – | -13.1% (inactive)
61 | C=C(C)CNC(=O)c1ccc(OC2CCN(C(=O)COC)CC2)cc1 | – | -11.9% (inactive)
62 | CCC(=O)N1c2ccccc2CC1C(=O)N1CCN(c2ccccc2)CC1 (stereo unspecified) | – | -28% (inactive)
63 | CC(C)C(c1nnnn1C(C)(C)C)N1CCN(Cc2cccnc2)CC1 (stereo unspecified) | – | 8.15% (inactive)
64 | COc1ccc(C2(c3ccc(OC)cc3)NC(=O)N(CC(=O)Nc3cc(C)on3)C2=O)cc1 | 16.4 µM (active) | –
65 | O=C(Cn1cnc2ccccc2c1=O)NNC(=O)c1ccccc1F | – | 6.81% (inactive)
66 | Cc1cccc(NS(=O)(=O)c2ccc(C)c(C(N)=O)c2)c1 | 9.2 µM (active) | –

Row | SMILES | Potency | activity change, negative = growth inhibition
67 | CCCCCCNCCn1cnc2c(N)ncnc21 | – | 5.52% (inactive)
68 | Cc1noc(C)c1C(=O)NCCc1ccc(S(N)(=O)=O)cc1 | – | 7.32% (inactive)
69 | CC(=O)N1CCSc2ccc(S(=O)(=O)N3CCC(C)CC3)cc21 | 14.6 µM (active) | –
70 | c1ccc(Nc2n[nH]nc2-c2ccccc2)cc1 | – | -6.64% (inactive)
71 | O=C(NCC(F)(F)F)Nc1nnc(C(F)(F)F)s1 | – | -29.8% (inactive)
72 | CC(C)NC(=O)C(=O)N/N=C/c1ccco1 | – | 10.1% (inactive)
73 | CC(Nc1ccc([N+](=O)[O-])cc1[N+](=O)[O-])c1ccccc1 (stereo unspecified) | 20.6 µM (active) | –
74 | COc1ccc(C2CC(c3ccccc3)=NN2C(=O)CSc2nccc(=O)[nH]2)cc1 (stereo unspecified) | – | -5.98% (inactive)
75 | CS(=O)(=O)N(CC(=O)N1CCc2ccccc2C1)c1ccc(Br)cc1 | – | -22.6% (inactive)
76 | Cc1c(C)n2c(SCC(=O)NC3CCCC3)nnc2[nH]c1=O | – | -3.76% (inactive)
77 | O=C(CCn1ccc2cc(S(=O)(=O)N3CCCC3)ccc21)NCc1cccc(Cl)c1 | 20.6 µM (active) | –
78 | O=C(NCCc1ccccc1)c1ccc(OCCOc2ccccc2)cc1 | – | 2.77% (inactive)
79 | COc1cc(C2CC(=O)c3cnc(NC(C)=O)nc3C2)cc(OC)c1OC (stereo unspecified) | – | 3.54% (inactive)
80 | COCCNC(=O)c1ccc(N2CCC3(CC2)OCCO3)c([N+](=O)[O-])c1 | – | 6.61% (inactive)
81 | Cc1ccc(S(=O)(=O)N2CCCC2C(=O)NCc2ccco2)cc1 (stereo unspecified) | – | -18.4% (inactive)
82 | CCOc1cc(/C=N/NC(=O)c2ccc(CSc3nncn3C)cc2)ccc1OCC(=O)N1CCOCC1 | inactive | –
83 | CC1Cc2ccccc2N1S(=O)(=O)c1cccc(C(=O)OCC(=O)N2CCOCC2)c1 (stereo unspecified) | – | -27.9% (inactive)
84 | CCC(=O)Nc1ccc(C(=O)N2CCN(C(=O)c3ccco3)CC2)cc1 | – | -8.96% (inactive)
85 | Cc1ccc(S(=O)(=O)N2CCOCC2)cc1C(=O)NC(=S)N(Cc1ccccc1)C(C)C | – | -7.61% (inactive)
86 | CCCCCCNC(=O)O[C@H]1CN(C(=O)OC(C)C)N(C(=O)OC(C)C)[C@@H]2CN(S(=O)(=O)c3ccc(C)cc3)C[C@]12O | 16.4 µM (active) | –
87 | Cc1nnc(SCC(N)=O)n1CC1CCCO1 (stereo unspecified) | – | -19.1% (inactive)
88 | COCCn1c(=O)c(-c2ccc(OC)cc2)nc2cnc(Oc3cccc(Cl)c3)nc21 | – | -9.79% (inactive)

Row | SMILES | Potency | activity change, negative = growth inhibition
89 | Nc1cccc(-c2cncc(N3CCN(Cc4ccccn4)CC3)n2)c1 | – | -26.4% (inactive)
90 | O=C(NNS(=O)(=O)Cc1ccccc1)c1ccc([N+](=O)[O-])cc1 | – | -9.44% (inactive)
91 | CCC(C)NC(=O)C1CCCN(C(=O)NC2CCCCC2)C1 (stereo unspecified) | – | 0.165% (inactive)
92 | CCc1ccc2nc3sc(C(=O)Nc4nnc(CC)s4)c(N)c3cc2c1 | 18.4 µM (active) | –
93 | CC1CC(C)CN(CCCNC(=O)c2csc3c2CCCCC3)C1 (stereo unspecified) | – | -2.49% (inactive)
94 | CCCNS(=O)(=O)c1ccc(CCC(=O)NCc2cccnc2)cc1 | – | -2.63% (inactive)
95 | O=C(c1ccccc1)c1ccc(OC(=O)N2CCCC2)cc1 | – | -25% (inactive)
96 | Cc1ccc(S(=O)(=O)Nc2ccccc2CNc2c(C)n(C)n(-c3ccccc3)c2=O)cc1 | – | 1.18% (inactive)
97 | Cc1ccc(/C=N/NC(=O)Cn2nc(C)c(Br)c2C)o1 | – | 0.967% (inactive)
98 | CCOc1ccccc1NC(=O)Cn1c(=O)n(Cc2ccccc2)c(=O)c2c(C)c(C(=O)N(C)C)sc21 | – | 1.44% (inactive)
99 | O=C(CCS(=O)(=O)c1cccc2nsnc12)N1CCN(c2ccccc2F)CC1 | – | -21.9% (inactive)
100 | C(=Nc1ccc(/C=C/c2ccnc3ccccc23)cc1)c1cc2c3c(c1)CCCN3CCC2 | 11.2 µM (active) | –
101 | Cc1cc(NC(=O)CN2C(=O)NC(CCc3ccccc3)C2=O)no1 (stereo unspecified) | inactive | –
102 | CN(C)CCN(C(=O)CN1C(=O)c2ccccc2C1=O)c1nc2cc3c(cc2s1)OCCO3 | – | 3.41% (inactive)
103 | NC1=C([N+](=O)[O-])C(c2ccccc2)C2=C(CCCC2=O)O1 (stereo unspecified) | – | 2.25% (inactive)
104 | CC(=O)N1CCCc2cc(S(=O)(=O)N3CCCC(C(=O)N4CCN(c5cccc(Cl)c5)CC4)C3)ccc21 (stereo unspecified) | 2.59 µM (active) and 8.2 µM (active) | –
105 | COc1ccc(O)c(C=Nc2cc(C)on2)c1 | – | 0.215% (inactive)
106 | Cc1cc(C)cc(NC(=O)CSc2ccccc2)c1 | – | -21.9% (inactive)

Reference: PubChem BioAssay AID686978 (National Center for Advancing Translational Sciences (NCATS), 2013)
